{"source": "PubChem BioAssay (NCI)", "note": "This is part of a sample that, as a whole, favours compounds with a hit. Of some 83,000 tested, about 20% had one in any assay.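 Treatment: one concentration, 48 hours, 96-well format. Scoring: percent growth, with anything below 10 considered active.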 Values without a mark were called inactive. Activity calls are given as the source filed them."}
{"system": "UO-31 renal", "assay": "NCI-60 one-dose screen, 48 h (100 = growth as untreated, 0 = no growth, -100 = all killed)", "conditions": "10 µM unless noted", "experimental": "Growth inhibition of the UO-31 human tumor cell line is measured as a screen for anti-cancer activity. Cells are grown in 96 well plates and exposed to the test compound for 48 hours. Compounds are tested at a single concentration, which is 10^-5 M for most compounds. The reported endpoint is percent growth (GI% or GIPRCNT), where numbers from 0 - 100% represent growth inhibition, and numbers from -100% - 0 represent cell death. For example, a value of 40 represents 60% growth inhibition. A value of 0 means no net growth occurred over the course of the experiment. A value of -40 indicates 40% of cells at the beginning of the experiment died by the end of the experiment. A value of -100 means all cells are dead at the end of the experiment.\nNCI-60 Human Tumor Cell Lines Screen was performed using the standard one-dose NCI protocol, which is described in more detail at https://dtp.cancer.gov/discovery_development/nci-60/default.htm.\nCompounds with GIPRCNT values below 10 were considered active. Activity score was based on GIPRCNT using the following formula: […]\nScore is 0 for GIPRCNT values of 100 or above, 50 for GIPRCNT values of 0, and 100 for GIPRCNT values of -100."}
{"smiles": "O=c1ssc(Cl)c1-c1ccccc1", "growth": "74.6%"}
{"smiles": "CCOC(=O)c1ccc(N2NC(=O)/C(=C/c3ccc([N+](=O)[O-])o3)C2=O)cc1", "growth": "100%"}
{"smiles": "CC(=O)n1c(-c2ccc(Cl)cc2)nc2c(c1=O)C(c1ccc(Cl)cc1)c1sc3c(Cl)cccc3c1O2", "note": "(stereo not given)", "growth": "15.6%"}
{"smiles": "Cc1ccc(C2SCC(=O)N2Cc2ccccc2)cc1", "note": "(stereo not given)", "growth": "83.8%"}
{"smiles": "CC(C)Sc1nc(NNC(N)=S)c(C#N)c(-c2ccc(F)cc2)n1", "growth": "79.7%"}
{"smiles": "O=c1c2c3c(sc2nc(N/N=C/c2ccc(Br)cc2)n1Cc1ccccc1)CCCC3", "growth": "62.3%"}
{"smiles": "Cc1cc(NCCCCNc2ccnc3cc(Cl)ccc23)nc(Nc2ccc(C(=O)N3CCCC3)cc2)n1", "growth": "75.4%"}
{"smiles": "COc1ccc(N2CCN(c3nc(-c4cc(OC)c(OC)c(OC)c4)nc4ccccc34)CC2)cc1", "growth": "69.9%"}
{"smiles": "COc1ccc2c(c1)O/C(=C/c1ccc(OCC(=O)c3ccccc3)cc1)C2=O", "growth": "-29.2% (active)"}
{"smiles": "CN1C(=O)N(C)C2C1NN=c1s/c(=C\\c3ccccc3)c(=O)n12", "note": "(stereo not given)", "growth": "44.8%"}
{"smiles": "CCOC(=O)/C=C/c1cc2cc(-c3csc4ccccc34)ccc2[nH]1", "growth": "36.2%"}
{"smiles": "O=C(COc1ccc(/C=C2\\Oc3ccccc3C2=O)cc1)Nc1nc2ccccc2s1", "growth": "-77.2% (active)"}
{"smiles": "O=c1cc(C2NNC(=S)N2)c2ccc3ccccc3c2o1", "note": "(stereo not given)", "growth": "70.6%"}
{"smiles": "CN(C)c1ccc(-c2cc(-c3ccc(Nc4nc(Nc5ccc(Cl)cc5)nc(Nc5ccc(Cl)cc5)n4)cc3)no2)cc1", "growth": "23.5%"}
{"smiles": "O=C(Nc1cccc2c(O)c(N=Nc3ccc(S(=O)(=O)Nc4nccs4)cc3)cc(N=Nc3ccc(S(=O)(=O)Nc4nccs4)cc3)c12)C(Cl)Cl", "growth": "68.3%"}
{"smiles": "CC(=O)N1C(=S)NC(=O)C1Cn1c(-c2ccccc2)nc2ccccc21", "note": "(stereo not given)", "growth": "80.8%"}
{"smiles": "NC(=N\\N=C/c1cccc([N+](=O)[O-])c1)/C(N)=N\\N=C/c1cccc([N+](=O)[O-])c1", "growth": "107%"}
{"smiles": "CC(=O)[C@@H]1CC[C@]2(COS(=O)(=O)c3ccc(C)cc3)CC[C@]3(C)[C@H](CC[C@@H]4[C@@]5(C)CCCNC(C)(C)[C@@H]5CC[C@]43C)[C@@H]12", "growth": "66.3%"}
{"smiles": "Cc1cc(C)c2c(-c3nnc(N)s3)cc(=O)oc2c1", "growth": "88%"}
{"smiles": "Fc1cnc(NC2CC2)nc1-c1cnc2ccc(N3CCOCC3)cn12", "growth": "7.85% (active)"}
{"smiles": "O=C(Nc1ccccc1)Nc1cccc(Oc2nnc(Cl)c3ccccc23)c1", "growth": "34.9%"}
{"smiles": "CC(C)CC(NC(=O)CN(Cc1ccccc1)S(C)(=O)=O)C(=O)O", "note": "(stereo not given)", "growth": "96.7%"}
{"smiles": "O=C(N/N=C/c1ccncc1)c1ccc(C(F)(F)F)nc1Nc1cccc(C(F)(F)F)c1", "growth": "8.19% (active)"}
{"smiles": "CC1=NOC(=O)/C1=C\\c1ccc(O)cc1", "growth": "85.7%"}
{"smiles": "Cc1c(Cl)cc(-n2c(=O)c3ccccc3c3ccccc3c2=O)cc1Cl", "growth": "65.3%"}
{"smiles": "O=C(Nc1cccc(Cl)c1)c1cc(N=Nc2ccc([N+](=O)[O-])cc2Cl)ccc1O", "growth": "38.7%"}
{"smiles": "Cc1ccc(/C=C2\\C(=O)N(C)c3ccc(S(=O)(=O)Nc4ccc(C(C)(C)C)cc4)cc32)s1", "growth": "56.9%"}
{"smiles": "O=c1oc2ccccc2c(Cl)c1Cl", "growth": "62.3%"}
{"smiles": "COC(=O)c1c2c(c[n+]([O-])c1C)C(=O)C=CC2=O", "growth": "46.5%"}
{"smiles": "Cc1ccccc1NC(=O)N/C(N)=N/c1nc(-c2cccc([N+](=O)[O-])c2)cs1", "growth": "58.1%"}
{"smiles": "Cc1c(C(=O)N[C@@H](Cc2ccccc2)C(=O)C(=O)NCCc2ccccc2)[nH]c2ccccc2c1=O", "growth": "103%"}
{"smiles": "O=[N+]([O-])c1ccc(N2c3ccncc3Sc3ccncc32)cc1", "growth": "56.9%"}
{"smiles": "Cc1ccc(NS(=O)(=O)c2ccc3c(c2)C(=O)CC(c2ccc(C(=O)C(C)C)cc2)N3)cc1C", "note": "(stereo not given)", "growth": "51.7%"}
{"smiles": "O=C(Nc1ccc(Nc2ccncc2)cc1)c1ccc(C(=O)Nc2ccc(Nc3ccncc3)cc2)cc1", "growth": "89.4%"}
{"smiles": "COc1ccc(-c2ccc3c(c2)sc2nc(-c4ccc(F)cc4)cn23)cc1", "growth": "81%"}
{"smiles": "Clc1cc(Cl)cc(Nc2ccc3cc(OCCCN4CCOCC4)ccc3n2)c1", "growth": "26.5%"}
{"smiles": "O=C(O)c1ccc2c(c1Cl)C(=O)c1ccccc1C2=O", "growth": "93.2%"}
{"smiles": "O=C(NCCCNc1cc(-c2cn(-c3ccccc3)nc2-c2cccc(O)c2)ccn1)c1ccccc1", "growth": "22.6%"}
{"smiles": "CCc1c2c(nc3ccc(OC(=O)NCc4ccc(B5OC(C)(C)C(C)(C)O5)cc4)cc13)-c1cc3c(c(=O)n1C2)COC(=O)[C@]3(O)CC", "growth": "-67.7% (active)"}
{"smiles": "COc1ccc(C2=NN(C(=O)c3cc(OC)c(OC)c(OC)c3)C(c3ccc(Cl)cc3)C2)cc1OC", "note": "(stereo not given)", "growth": "34.4%"}
